Consider 13 compounds from PubChem BioAssay.

One may read the inhibition as the relative decrease from the control value, in per cent.

Experiment [1] in a line: inhibitors of mutant huntingtin aggregation, primary screen, imaging, exon1htt(103Q)mCFP cells, high-content imaging (AID 483;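 active means visual image review flags a hit and inhibition of aggregation exceeds 20%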;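 further: compound exposure lasted 3 days before fixation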;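 on nuclei count: percent of the per-plate median nuclei count of sample wells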). To be noted: exon1htt(103Q)mCFP cell line, aggregate imaging, at 2 µM; inhibition of aggregation: stronger effect = higher value; nuclei count: measured here: cell count, toxicity.
The nature of experiment [2]: inhibitors of E-selectin induction by TNFa, primary screen, imaging, HUVEC, immunofluorescence, MLSMR starter and 10KST1 sets (AID 487;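 active means visually confirmed hit in the image check and inhibition above 20%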;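 on inhibition: signal is fraction of cell area covered by stained E-selectin grains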;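 on nuclei count: 100% = median nuclei count of all wells on the same plate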). To be noted: HUVEC TNFalpha-induced E-selectin immunofluorescence imaging, at 2 µM; inhibition: stronger effect = higher value; nuclei count: measured here: cell number, toxicity.
Experiment [3] is described as follows: DUSP6 inhibitors restoring Erk phosphorylation by chemical complementation, primary imaging in DUSP6-transfected HeLa (AID 609;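 active means compounds giving at least 50% inhibition in the cell-based MKP-3 phosphatase rescue imaging test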;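 on inhibition: phospho-Erk level distribution per well compared with pooled transfected vehicle control wells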). To be noted: HeLa MKP-3 transfected, phospho-Erk imaging KS statistic, at 10 µM, cells stimulated with TPA for 15 min.
Experiment [4] concerns the target Dual specificity protein phosphatase 6 (Homo sapiens) (UniProt Q16828). The description is as above. The following applies: HeLa MKP-3 transfected, phospho-Erk imaging KS statistic; at 10 µM; stronger effect = higher value; cells stimulated with TPA for 15 min.
The target of experiment [5] is Voltage-gated potassium channel subunit beta-2 (Rattus norvegicus) (UniProt P62483). Briefly: KvBeta enzyme negative modulators, primary screen, biochemical, NADPH fluorescence (AID 622;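 active means fluorescence slope higher than the sample average by over 3 SD, cut at about -0.22 in these data, passing the limit was not always enough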;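 further: slope of raw intensity against log time taken from 70 to 1610 s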). The following applies: recombinant KvBeta, 4-cyanobenzaldehyde reduction, at 10 µM, stronger effect = higher value.
Experiment [6] has the same target. The experiment in a line: KvBeta positive modulators, primary screen, biochemical, NADPH fluorescence (AID 623;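 active means NADPH fluorescence slope more negative than the mean of all samples by about 3 SD, 99.7% confidence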;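 further: fluorescence intensity change per second fitted from 20 to 320 s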). The following applies: Recombinant KvBeta, NADPH fluorescence decrease slope, 10 min; at 10 µM; stronger effect = lower value.
In experiment [7] the target is Alpha-2C adrenergic receptor (Homo sapiens) (UniProt P18825). The experiment in a line: modulators of alpha2C/GIRK thallium flux, primary screen, cell-based, HEK293 alpha2C/GIRK1/2 (AID 624;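 active means fluorescence slope after compound addition differing from the mean of all screened samples at 99.7% confidence, in either direction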;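 further: slope of fluorescence ratio to pre-addition baseline per second over 15 to 24 s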). The following applies: thallium flux BTC fluorescence, at 10 µM, actives lie on both sides.
A short description of experiment [8]: inhibitors of larval lipid processing in zebrafish, primary screen, whole organism, PED6 fluorescence, gall bladder and intestine (AID 686;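 active means a full or partial loss of lipid-probe fluorescence in the fish gall bladder, intestine or both, judged by eye; inactive means no fluorescence loss, or compound toxic to the fish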;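 further: larvae 5 to 7 days old with five fish per well; signal comes from phospholipase A2 cleavage of quenched PED6 carried via bile; overnight exposure to compound and PED6 before scoring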). The following applies: Zebrafish larvae PED6 lipid processing, fluorescence scoring; screened at 20 µM (by protocol).
Experiment [9] in a line: inhibitors of Chlamydomonas gravitaxis, primary screen, whole organism, Chlamydomonas reinhardtii, WT vs cilia-less mutant, absorbance, 96-well (AID 463189).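 Further: 0% = wild type cc124 cells in DMSO and 100% = ciliumless bld1 mutant cells.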 The following applies: OD600 absorbance, 2 days, at 10 µM, stronger effect = higher value.
A short description of experiment [10]: inhibitors of Sendai virus-induced IRF3 signaling, primary screen, TLR/RLR signaling modifier project, cell-based, Sendai virus stimulus, luciferase, 10K MLSCN set (AID 602276;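 active means inhibition at or above 50% at 10 µM; inactive means inhibition below 50%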;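 further: firefly luciferase from ISG56 promoter only with Renilla not read in this screen; 0% = Sendai virus plus DMSO and 100% = medium plus DMSO without virus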). The following applies: HEK293 RL24 IRF3 luciferase reporter, at 10 µM, stronger effect = higher value. For orientation: A reporter such as luciferase makes a cellular process visible.
The nature of experiment [11]: inhibitors of poly I:C-induced TLR3 signaling, primary screen, cell-based, poly I:C stimulus, luciferase, 10K MLSCN set (AID 602277;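 active means inhibition of the reporter signal at or above 50%; inactive means inhibition below 50%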). To be noted: HEK293-TLR3 RL24 IRF3 luciferase reporter, at 10 µM, stronger effect = higher value.
The target of experiment [12] is Muscarinic acetylcholine receptor M4 (Homo sapiens) (UniProt P08173). The experiment in a line: compounds altering M4/GIRK thallium flux, either direction, primary screen, M4 allosteric agonist project, cell-based, HEK293 M4/GIRK, BTC-AM (AID 625;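 active means fluorescence slope after compound addition differing from the mean of all tested samples at 99.7% confidence, mostly higher but some lower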;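 further: thallium influx through GIRK channels coupled to M4 in HEK293 cells with BTC-AM dye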). To be noted: at 10 µM, actives lie on both sides.
Setting [13] is: measured here: cell density z-score.
Setting [14] is: measured here: nuclear c-Myc green intensity z-score.
[15] abbreviates: measured here: nuclear pErk red intensity z-score, stronger effect = higher value.

Several values for one entry are separate records, joined by “and”; a condition that tells them apart may be missing. Equal entries are not always repeated. Activity calls are given as the source filed them.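 How the source made its calls, unless noted: active means inhibition at or above 50% relative to wild type and mutant plate controls; inactive means inhibition below 50%.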

Sequence of Dual specificity protein phosphatase 6 (Homo sapiens) (Q16828 whole entry, looked up): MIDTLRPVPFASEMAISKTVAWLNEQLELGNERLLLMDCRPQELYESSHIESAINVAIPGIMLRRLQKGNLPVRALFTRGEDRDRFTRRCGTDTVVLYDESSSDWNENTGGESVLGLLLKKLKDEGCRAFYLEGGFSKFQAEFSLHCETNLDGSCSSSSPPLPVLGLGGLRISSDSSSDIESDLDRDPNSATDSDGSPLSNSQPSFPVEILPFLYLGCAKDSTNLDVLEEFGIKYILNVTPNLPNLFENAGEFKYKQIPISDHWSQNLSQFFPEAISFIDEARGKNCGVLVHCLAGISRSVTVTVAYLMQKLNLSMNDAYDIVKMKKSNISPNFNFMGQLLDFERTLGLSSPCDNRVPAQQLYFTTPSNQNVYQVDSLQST
Sequence of Muscarinic acetylcholine receptor M4 (Homo sapiens) (P08173 whole entry, looked up): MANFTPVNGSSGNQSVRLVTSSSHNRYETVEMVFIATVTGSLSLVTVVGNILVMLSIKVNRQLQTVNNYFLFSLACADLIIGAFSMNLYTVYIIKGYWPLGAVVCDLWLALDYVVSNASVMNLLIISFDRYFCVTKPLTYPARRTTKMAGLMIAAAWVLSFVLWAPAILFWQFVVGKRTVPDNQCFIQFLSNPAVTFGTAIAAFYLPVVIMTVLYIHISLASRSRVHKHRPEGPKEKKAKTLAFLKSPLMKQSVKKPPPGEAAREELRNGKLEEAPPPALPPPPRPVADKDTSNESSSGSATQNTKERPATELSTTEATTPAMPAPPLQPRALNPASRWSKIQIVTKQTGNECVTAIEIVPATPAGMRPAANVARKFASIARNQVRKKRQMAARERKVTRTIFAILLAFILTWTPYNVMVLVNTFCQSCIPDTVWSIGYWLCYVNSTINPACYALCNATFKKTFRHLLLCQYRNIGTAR
Sequence of Alpha-2C adrenergic receptor (Homo sapiens) (P18825 whole entry, looked up): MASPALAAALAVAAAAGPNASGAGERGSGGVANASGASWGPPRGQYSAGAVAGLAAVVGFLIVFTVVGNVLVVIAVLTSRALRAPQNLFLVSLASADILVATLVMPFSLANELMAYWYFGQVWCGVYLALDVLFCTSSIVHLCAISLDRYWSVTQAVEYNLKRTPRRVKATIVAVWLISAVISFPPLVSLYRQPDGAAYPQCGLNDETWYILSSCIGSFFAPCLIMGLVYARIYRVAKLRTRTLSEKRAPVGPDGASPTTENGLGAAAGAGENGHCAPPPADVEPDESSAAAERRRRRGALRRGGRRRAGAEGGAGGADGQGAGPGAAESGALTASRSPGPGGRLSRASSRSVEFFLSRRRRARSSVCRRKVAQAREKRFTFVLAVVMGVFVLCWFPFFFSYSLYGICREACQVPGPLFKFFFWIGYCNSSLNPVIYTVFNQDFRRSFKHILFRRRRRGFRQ
Sequence of Voltage-gated potassium channel subunit beta-2 (Rattus norvegicus) (P62483 whole entry, looked up): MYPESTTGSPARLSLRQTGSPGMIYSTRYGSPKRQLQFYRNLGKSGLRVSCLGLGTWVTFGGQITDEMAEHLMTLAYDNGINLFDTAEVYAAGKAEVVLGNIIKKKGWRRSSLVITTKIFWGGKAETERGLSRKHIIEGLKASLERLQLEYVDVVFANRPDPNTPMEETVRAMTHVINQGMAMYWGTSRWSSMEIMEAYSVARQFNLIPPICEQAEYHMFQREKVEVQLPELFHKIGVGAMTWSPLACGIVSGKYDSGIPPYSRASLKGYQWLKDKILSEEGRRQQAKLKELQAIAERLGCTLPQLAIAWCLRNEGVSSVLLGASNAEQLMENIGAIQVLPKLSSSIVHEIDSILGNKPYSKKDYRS

For `CCCOc1ccc2nc(NC(=O)OC)[nH]c2c1`, in experiment [1], the inhibition of aggregation was -14.5% (inactive). Further, the nuclei count in [1] is 98.6%; in [2], 126%. The inhibition in [2] was -34% (inactive); in [4], 1.48% (inactive); in experiment [9] it was -11.7% (inactive); in [10], 25.2% (inactive); in experiment [11] it was 74.2% (active). The z-score is 0.515 in [3] (setting [13]), 0.392 in [3] (setting [14]) and -0.582 in [3] (setting [15]). Besides, in experiment [5], the fluorescence slope is -0.47 (inactive). In addition, in experiment [6], the NADPH fluorescence slope was -3.6e-05 (inactive). Besides, the slope in experiment [7] is 0.00449 (inactive). Moreover, in [8], the compound was called inactive.

On to `C=C(CC)C(=O)c1ccc(OCC(=O)O)c(Cl)c1Cl`, for which the inhibition of aggregation in experiment [1] is 19.4% (inactive). Further, the nuclei count in experiment [1] turned out to be 108%; in [2] it was 120%. For the same compound, the inhibition was -32.5% (inactive) in experiment [2]; 5.42% (inactive) in [4]; -3.46% (inactive) in experiment [9]; 17.1% (inactive) in experiment [10]; 39.1% (inactive) in experiment [11]. The z-score in [3] (setting [13]) is -0.0756; in experiment [3] (setting [14]), -0.0149; in [3] (setting [15]) it was 0.974. In addition, the fluorescence slope in experiment [5] was -0.476 (inactive). Besides, in [6], the NADPH fluorescence slope is -8e-05 (inactive). Besides, in experiment [7], the slope is 0.00538 (inactive). The outcome in [8] was inactive.

For `CC1(C)O[C@@H]2C[C@H]3[C@@H]4C[C@H](F)C5=CC(=O)C=C[C@]5(C)[C@@]4(F)[C@@H](O)C[C@]3(C)[C@]2(C(=O)CO)O1`, in experiment [1], the inhibition of aggregation is -15.7% (inactive). Moreover, the nuclei count was found to be 58% in experiment [1] and 102% in [2]. Besides, the inhibition in [2] is -6.4% (inactive); in [4], 27.1% (inactive); in experiment [9] it was -10.3% (inactive); in experiment [10] it was 5.68% (inactive); in experiment [11], 56.9% (active). Also, the z-score in experiment [3] (setting [13]) was 1.28; in [3] (setting [14]), -0.179; in experiment [3] (setting [15]) it was -0.732. In experiment [5], the fluorescence slope is -0.489 (inactive). The NADPH fluorescence slope in [6] was 1.8e-05 (inactive). For the same compound, the slope in experiment [7] is 0.00523 (inactive). Further, the compound was classed as inactive in [8].

`Oc1c(I)cc(Cl)c2cccnc12`: in experiment [1], the inhibition of aggregation is -1.7% (inactive). Besides, the nuclei count in experiment [1] amounted to 76.8%; in experiment [2] it was 108%. Moreover, the inhibition was -52% (inactive) in experiment [2]; 23.4% (inactive) in experiment [4]; -0.595% (inactive) in experiment [9]; 0.651% (inactive) in experiment [10]; 31.6% (inactive) in experiment [11]. For the same compound, the results for the z-score in [3] (setting [13]), in experiment [3] (setting [14]) and in experiment [3] (setting [15]) were -0.367, 0.593 and -0.324, respectively. Also, the fluorescence slope in experiment [5] is -0.459 (inactive). Also, the NADPH fluorescence slope in [6] is -3.6e-05 (inactive). Also, the slope in experiment [7] was 0.00439 (inactive). Also, the compound was classed as inactive in experiment [8].

For `C1CNCCNCCCNCCNC1`, in experiment [1], the inhibition of aggregation is 19.7% (inactive) and the nuclei count amounted to 100%. In addition, the fluorescence slope in [5] is -0.454 (inactive). In experiment [6], the NADPH fluorescence slope is -6.6e-05 (inactive). In addition, in experiment [8], the compound was called inactive. The inhibition in experiment [9] was -15.9% (inactive).

`O=C(NCC1CCCCN1)c1cc(OCC(F)(F)F)ccc1OCC(F)(F)F` (centres undefined): the inhibition is -29.3% (inactive) in experiment [2]; 15.3% (inactive) in experiment [4]; -10.1% (inactive) and -10.2% (inactive) in experiment [9]; -8.5% (inactive) in experiment [10]; 50.6% (active) in [11]. The compound also displayed a nuclei count in [2] of 107%. Also, the figures for the z-score in experiment [3] (setting [13]), in experiment [3] (setting [14]) and in experiment [3] (setting [15]) were 0.584, 0.032 and 0.103, respectively. Further, in [5], the fluorescence slope was -0.495 (inactive). The NADPH fluorescence slope in [6] was -5.3e-05 (inactive). The slope in [7] was 0.00342 (inactive). Besides, in experiment [8], the compound was classed as inactive.

On to `CC1(C)S[C@@H]2[C@H](NC(=O)[C@H](N)c3ccccc3)C(=O)N2[C@H]1C(=O)O`, for which the inhibition is -51.2% (inactive) in experiment [2]; -8.38% (inactive) in experiment [4]; -0.692% (inactive) in experiment [9]; 7.78% (inactive) in experiment [10]; 28.7% (inactive) in experiment [11]. In experiment [2], this compound returned a nuclei count of 131%. In addition, the z-score in experiment [3] (setting [13]) is -0.832; in experiment [3] (setting [14]), -1.51; in [3] (setting [15]), 1.6. Besides, in [5], the fluorescence slope is -0.459 (inactive). In addition, the NADPH fluorescence slope in experiment [6] was 1.8e-05 (inactive). The slope in experiment [7] is 0.0053 (inactive). Also, in experiment [8], the result was inactive.

With `COc1cc2nc(N3CCN(C(=O)C4CCCO4)CC3)nc(N)c2cc1OC` (centres undefined), the inhibition of aggregation in experiment [1] was -7.9% (inactive). Moreover, the nuclei count in [1] came out at 82%; in experiment [2] it was 105%. Further, the inhibition was -29.4% (inactive) in [2]; 16.8% (inactive) in experiment [4]; 3.5% (inactive) and -0.975% (inactive) in [9]; 16.1% (inactive) in [10]; 30.2% (inactive) in experiment [11]. For the same compound, the z-score is 1.01 in experiment [3] (setting [13]), -0.263 in experiment [3] (setting [14]) and -0.73 in experiment [3] (setting [15]). For the same compound, the outcome in experiment [8] was inactive.

As for `CCCCCOc1ccc(Cl)cc1CN1CCOCC1`, the inhibition in experiment [2] was -77.3% (inactive); in experiment [4], 11.3% (inactive); in experiment [9], 126% (active). Further, in [2], the nuclei count came to 110%. Moreover, the z-score is -0.264 in experiment [3] (setting [13]), 0.0743 in experiment [3] (setting [14]) and -0.781 in experiment [3] (setting [15]). Further, the figures for the fluorescence slope in experiment [5] and in experiment [12] were -0.434 (inactive) and 0.00599 (inactive), respectively. Besides, the NADPH fluorescence slope in [6] is -2.1e-05 (inactive). Besides, in experiment [8], the compound was classed as inactive.

Turning to `O=C(Oc1oc(-c2ccco2)nc1C=Nc1ccccc1)c1ccoc1`, the inhibition in [2] was -72% (inactive); in experiment [4], 15.1% (inactive); in [9], 8.33% (inactive). The nuclei count in experiment [2] came out at 165%. The z-score was 1.16 in [3] (setting [13]), -0.161 in [3] (setting [14]) and 0.106 in [3] (setting [15]). Further, the figures for the fluorescence slope in experiment [5] and in experiment [12] were -0.402 (inactive) and 0.00635 (inactive), respectively. The NADPH fluorescence slope in [6] was -4.5e-05 (inactive). In experiment [8], the result was inactive.

With `CCC1=Nc2ccccc2NC2=C1C(=O)CCC2`, the inhibition in experiment [2] was -65.4% (inactive); in experiment [4], 3.66% (inactive); in experiment [9] it was 23.6% (inactive). Besides, the nuclei count in [2] was 87.8%. Besides, the z-score was -1.25 in experiment [3] (setting [13]), 0.203 in experiment [3] (setting [14]) and -0.00909 in experiment [3] (setting [15]). Besides, the figures for the fluorescence slope in [5] and in experiment [12] were -0.427 (inactive) and 0.00568 (inactive), respectively. Besides, the NADPH fluorescence slope in experiment [6] is -3.7e-05 (inactive). Further, the compound was called inactive in experiment [8].

`O=C(O)c1ccc(COCC(F)(F)C(F)F)o1`: the results for the inhibition in experiment [2], in [4] and in experiment [9] were -92.5% (inactive), 5.26% (inactive) and 25% (inactive), respectively. Also, in experiment [2], the nuclei count came to 150%. For the same compound, the z-score in experiment [3] (setting [13]) was -0.0306; in experiment [3] (setting [14]), -1.01; in experiment [3] (setting [15]), 0.623. Moreover, in experiment [5], the fluorescence slope is -0.428 (inactive). Besides, the NADPH fluorescence slope in [6] is -0.000116 (inactive). In experiment [7], the slope is 0.00477 (inactive). Further, the outcome in [8] was inactive.

Regarding `COc1ccc(Cn2ccnc2)cc1Br`, the inhibition in experiment [2] is -47% (inactive); in experiment [4] it was 18.9% (inactive); in experiment [9], 109% (active). This compound displayed a nuclei count in experiment [2] of 141%. For the same compound, the z-score in experiment [3] (setting [13]) is -0.527; in [3] (setting [14]) it was 1.89; in experiment [3] (setting [15]), -0.19. Further, the fluorescence slope is -0.302 (inactive) in experiment [5] and 0.00733 (inactive) in experiment [12]. Moreover, the NADPH fluorescence slope in experiment [6] is 1.1e-06 (inactive). For the same compound, the result in experiment [8] was inactive.
